What was measured:
Assay in all cases: log2 ratio of Biotin-Ahx-Ub-VS probe labelling (fragment/DMSO); higher = less target engagement (more negative = stronger competition), active = hit call of the paper (q ≤ 0.05, log2 ratio ≤ -1)
Settings in all cases: compound concentration: 200 uM; treatment time: 3 h
[1] = target: USP34 (UniProt Q70CQ2)
Method in brief: (§1)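 HEK293T lysate in Tris/CHAPS/IGEPAL buffer with protease inhibitors (495 µg per sample) was given fragment at 200 µM or vehicle for 3 h, in triplicate. It then received Biotin-Ahx-Ub-VS at 0.5 µM final for 1 h. Labelled DUBs were NeutrAvidin-enriched, digested with LysC and trypsin, and run by diaPASEF LC-MS/MS. Values are average log2 fragment/vehicle ratios by unpaired t-test on global-median-normalised Spectronaut quantities of proteins with ≥2 unique peptides.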

[2] = target: T1, USP36 (UniProt Q9P275)
T1 sequence (whole entry): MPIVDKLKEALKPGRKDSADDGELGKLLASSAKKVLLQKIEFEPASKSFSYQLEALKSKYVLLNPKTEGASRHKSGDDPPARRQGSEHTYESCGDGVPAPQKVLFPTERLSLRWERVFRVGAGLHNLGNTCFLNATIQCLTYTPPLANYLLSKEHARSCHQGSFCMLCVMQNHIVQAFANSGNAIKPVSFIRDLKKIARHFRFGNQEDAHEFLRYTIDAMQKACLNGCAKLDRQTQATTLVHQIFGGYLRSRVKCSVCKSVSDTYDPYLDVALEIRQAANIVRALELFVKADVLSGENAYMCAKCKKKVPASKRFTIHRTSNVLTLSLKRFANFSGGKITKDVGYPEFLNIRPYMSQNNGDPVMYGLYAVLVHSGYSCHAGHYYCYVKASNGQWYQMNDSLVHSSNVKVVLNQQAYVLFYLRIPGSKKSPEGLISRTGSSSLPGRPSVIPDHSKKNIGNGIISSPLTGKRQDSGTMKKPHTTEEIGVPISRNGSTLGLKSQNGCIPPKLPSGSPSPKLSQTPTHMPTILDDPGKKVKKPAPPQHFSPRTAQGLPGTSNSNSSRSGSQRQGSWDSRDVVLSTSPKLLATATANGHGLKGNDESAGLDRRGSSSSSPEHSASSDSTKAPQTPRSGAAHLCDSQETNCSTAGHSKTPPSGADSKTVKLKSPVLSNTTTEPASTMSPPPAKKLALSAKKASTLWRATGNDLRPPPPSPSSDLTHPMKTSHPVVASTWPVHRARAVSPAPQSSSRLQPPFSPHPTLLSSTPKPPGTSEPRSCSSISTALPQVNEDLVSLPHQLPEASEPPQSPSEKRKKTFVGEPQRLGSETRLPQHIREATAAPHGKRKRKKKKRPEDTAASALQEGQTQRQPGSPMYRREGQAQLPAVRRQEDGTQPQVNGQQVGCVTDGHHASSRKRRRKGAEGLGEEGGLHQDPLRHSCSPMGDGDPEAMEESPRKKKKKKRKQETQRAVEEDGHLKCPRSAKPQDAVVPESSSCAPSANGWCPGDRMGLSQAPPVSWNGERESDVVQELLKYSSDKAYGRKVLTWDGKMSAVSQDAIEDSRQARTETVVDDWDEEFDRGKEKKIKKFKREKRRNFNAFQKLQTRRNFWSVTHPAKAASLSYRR
Method in brief: as §1

[3] = target: T2, USP38 (UniProt Q8NB14)
T2 sequence (whole entry): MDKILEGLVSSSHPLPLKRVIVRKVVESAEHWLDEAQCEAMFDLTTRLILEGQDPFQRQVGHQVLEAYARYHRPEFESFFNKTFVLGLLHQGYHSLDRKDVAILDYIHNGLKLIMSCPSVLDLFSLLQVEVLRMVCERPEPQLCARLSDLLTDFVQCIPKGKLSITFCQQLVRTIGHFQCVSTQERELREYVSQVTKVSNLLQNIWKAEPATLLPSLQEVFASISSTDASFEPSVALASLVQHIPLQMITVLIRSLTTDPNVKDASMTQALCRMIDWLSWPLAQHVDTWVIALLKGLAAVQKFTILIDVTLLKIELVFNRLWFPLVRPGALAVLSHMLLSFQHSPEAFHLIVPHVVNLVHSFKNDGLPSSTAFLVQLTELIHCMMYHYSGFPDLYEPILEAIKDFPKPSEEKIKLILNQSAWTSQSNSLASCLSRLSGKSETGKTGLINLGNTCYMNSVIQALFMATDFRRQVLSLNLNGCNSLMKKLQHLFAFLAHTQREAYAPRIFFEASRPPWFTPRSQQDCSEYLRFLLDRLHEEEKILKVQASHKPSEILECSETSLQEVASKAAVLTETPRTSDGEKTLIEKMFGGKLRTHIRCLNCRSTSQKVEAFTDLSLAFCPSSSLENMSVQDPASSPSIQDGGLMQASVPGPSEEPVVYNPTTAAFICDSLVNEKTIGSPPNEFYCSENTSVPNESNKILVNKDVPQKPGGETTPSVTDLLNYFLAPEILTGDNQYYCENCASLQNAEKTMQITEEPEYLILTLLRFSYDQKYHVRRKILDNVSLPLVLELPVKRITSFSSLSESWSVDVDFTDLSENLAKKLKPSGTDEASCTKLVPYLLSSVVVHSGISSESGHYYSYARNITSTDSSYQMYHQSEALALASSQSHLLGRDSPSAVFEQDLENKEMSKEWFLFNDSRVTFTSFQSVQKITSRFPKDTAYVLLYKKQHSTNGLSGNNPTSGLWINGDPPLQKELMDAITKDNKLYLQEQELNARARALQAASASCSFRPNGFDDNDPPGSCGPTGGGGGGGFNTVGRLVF
Method in brief: as §1

[4] = target: T3, USP39 (UniProt Q53GS9)
T3 sequence (whole entry): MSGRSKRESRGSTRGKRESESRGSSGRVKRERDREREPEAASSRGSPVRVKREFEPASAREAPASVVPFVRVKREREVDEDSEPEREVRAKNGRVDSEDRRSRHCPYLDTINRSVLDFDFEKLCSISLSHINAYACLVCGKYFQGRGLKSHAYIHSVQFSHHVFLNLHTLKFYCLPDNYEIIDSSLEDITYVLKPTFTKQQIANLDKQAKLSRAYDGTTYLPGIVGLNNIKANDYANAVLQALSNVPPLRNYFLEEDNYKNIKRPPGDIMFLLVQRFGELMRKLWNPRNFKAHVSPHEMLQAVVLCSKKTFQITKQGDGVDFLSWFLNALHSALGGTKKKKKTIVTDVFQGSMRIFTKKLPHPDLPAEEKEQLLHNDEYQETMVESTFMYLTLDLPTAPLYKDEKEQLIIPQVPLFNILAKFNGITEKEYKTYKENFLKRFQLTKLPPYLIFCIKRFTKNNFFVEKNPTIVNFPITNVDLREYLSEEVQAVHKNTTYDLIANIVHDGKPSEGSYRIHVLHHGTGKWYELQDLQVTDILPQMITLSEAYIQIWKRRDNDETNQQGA
Method in brief: as §1

[5] = target: T4, USP4 (UniProt Q13107)
T4 sequence (whole entry): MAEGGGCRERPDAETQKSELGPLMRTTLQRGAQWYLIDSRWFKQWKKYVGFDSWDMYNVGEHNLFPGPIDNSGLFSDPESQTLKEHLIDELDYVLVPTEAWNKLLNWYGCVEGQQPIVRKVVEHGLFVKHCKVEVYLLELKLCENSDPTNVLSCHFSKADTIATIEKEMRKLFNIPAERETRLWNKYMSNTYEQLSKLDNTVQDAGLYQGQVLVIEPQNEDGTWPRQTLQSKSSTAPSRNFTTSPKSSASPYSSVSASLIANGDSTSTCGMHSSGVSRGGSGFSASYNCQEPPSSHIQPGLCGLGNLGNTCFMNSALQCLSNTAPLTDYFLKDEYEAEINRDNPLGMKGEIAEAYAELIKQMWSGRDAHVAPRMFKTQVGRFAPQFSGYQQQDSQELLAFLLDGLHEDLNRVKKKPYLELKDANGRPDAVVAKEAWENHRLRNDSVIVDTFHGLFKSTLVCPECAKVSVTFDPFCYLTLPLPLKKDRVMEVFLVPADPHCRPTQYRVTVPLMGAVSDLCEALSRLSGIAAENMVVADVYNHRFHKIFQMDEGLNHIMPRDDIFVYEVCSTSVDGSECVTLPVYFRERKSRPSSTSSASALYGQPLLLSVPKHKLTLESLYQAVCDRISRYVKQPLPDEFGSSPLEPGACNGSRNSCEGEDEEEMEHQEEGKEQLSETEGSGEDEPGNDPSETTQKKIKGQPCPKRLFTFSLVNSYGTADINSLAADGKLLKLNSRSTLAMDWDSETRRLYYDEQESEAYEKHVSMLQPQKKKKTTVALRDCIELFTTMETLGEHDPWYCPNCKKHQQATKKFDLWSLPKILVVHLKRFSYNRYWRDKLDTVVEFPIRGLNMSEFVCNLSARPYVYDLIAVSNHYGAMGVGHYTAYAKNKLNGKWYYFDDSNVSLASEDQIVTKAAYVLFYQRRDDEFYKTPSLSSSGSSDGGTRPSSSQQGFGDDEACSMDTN
Method in brief: as §1

Measured: log2 ratio of Biotin-Ahx-Ub-VS probe labelling

USP34, sequence (Q70CQ2 whole entry, the tested form may be a part): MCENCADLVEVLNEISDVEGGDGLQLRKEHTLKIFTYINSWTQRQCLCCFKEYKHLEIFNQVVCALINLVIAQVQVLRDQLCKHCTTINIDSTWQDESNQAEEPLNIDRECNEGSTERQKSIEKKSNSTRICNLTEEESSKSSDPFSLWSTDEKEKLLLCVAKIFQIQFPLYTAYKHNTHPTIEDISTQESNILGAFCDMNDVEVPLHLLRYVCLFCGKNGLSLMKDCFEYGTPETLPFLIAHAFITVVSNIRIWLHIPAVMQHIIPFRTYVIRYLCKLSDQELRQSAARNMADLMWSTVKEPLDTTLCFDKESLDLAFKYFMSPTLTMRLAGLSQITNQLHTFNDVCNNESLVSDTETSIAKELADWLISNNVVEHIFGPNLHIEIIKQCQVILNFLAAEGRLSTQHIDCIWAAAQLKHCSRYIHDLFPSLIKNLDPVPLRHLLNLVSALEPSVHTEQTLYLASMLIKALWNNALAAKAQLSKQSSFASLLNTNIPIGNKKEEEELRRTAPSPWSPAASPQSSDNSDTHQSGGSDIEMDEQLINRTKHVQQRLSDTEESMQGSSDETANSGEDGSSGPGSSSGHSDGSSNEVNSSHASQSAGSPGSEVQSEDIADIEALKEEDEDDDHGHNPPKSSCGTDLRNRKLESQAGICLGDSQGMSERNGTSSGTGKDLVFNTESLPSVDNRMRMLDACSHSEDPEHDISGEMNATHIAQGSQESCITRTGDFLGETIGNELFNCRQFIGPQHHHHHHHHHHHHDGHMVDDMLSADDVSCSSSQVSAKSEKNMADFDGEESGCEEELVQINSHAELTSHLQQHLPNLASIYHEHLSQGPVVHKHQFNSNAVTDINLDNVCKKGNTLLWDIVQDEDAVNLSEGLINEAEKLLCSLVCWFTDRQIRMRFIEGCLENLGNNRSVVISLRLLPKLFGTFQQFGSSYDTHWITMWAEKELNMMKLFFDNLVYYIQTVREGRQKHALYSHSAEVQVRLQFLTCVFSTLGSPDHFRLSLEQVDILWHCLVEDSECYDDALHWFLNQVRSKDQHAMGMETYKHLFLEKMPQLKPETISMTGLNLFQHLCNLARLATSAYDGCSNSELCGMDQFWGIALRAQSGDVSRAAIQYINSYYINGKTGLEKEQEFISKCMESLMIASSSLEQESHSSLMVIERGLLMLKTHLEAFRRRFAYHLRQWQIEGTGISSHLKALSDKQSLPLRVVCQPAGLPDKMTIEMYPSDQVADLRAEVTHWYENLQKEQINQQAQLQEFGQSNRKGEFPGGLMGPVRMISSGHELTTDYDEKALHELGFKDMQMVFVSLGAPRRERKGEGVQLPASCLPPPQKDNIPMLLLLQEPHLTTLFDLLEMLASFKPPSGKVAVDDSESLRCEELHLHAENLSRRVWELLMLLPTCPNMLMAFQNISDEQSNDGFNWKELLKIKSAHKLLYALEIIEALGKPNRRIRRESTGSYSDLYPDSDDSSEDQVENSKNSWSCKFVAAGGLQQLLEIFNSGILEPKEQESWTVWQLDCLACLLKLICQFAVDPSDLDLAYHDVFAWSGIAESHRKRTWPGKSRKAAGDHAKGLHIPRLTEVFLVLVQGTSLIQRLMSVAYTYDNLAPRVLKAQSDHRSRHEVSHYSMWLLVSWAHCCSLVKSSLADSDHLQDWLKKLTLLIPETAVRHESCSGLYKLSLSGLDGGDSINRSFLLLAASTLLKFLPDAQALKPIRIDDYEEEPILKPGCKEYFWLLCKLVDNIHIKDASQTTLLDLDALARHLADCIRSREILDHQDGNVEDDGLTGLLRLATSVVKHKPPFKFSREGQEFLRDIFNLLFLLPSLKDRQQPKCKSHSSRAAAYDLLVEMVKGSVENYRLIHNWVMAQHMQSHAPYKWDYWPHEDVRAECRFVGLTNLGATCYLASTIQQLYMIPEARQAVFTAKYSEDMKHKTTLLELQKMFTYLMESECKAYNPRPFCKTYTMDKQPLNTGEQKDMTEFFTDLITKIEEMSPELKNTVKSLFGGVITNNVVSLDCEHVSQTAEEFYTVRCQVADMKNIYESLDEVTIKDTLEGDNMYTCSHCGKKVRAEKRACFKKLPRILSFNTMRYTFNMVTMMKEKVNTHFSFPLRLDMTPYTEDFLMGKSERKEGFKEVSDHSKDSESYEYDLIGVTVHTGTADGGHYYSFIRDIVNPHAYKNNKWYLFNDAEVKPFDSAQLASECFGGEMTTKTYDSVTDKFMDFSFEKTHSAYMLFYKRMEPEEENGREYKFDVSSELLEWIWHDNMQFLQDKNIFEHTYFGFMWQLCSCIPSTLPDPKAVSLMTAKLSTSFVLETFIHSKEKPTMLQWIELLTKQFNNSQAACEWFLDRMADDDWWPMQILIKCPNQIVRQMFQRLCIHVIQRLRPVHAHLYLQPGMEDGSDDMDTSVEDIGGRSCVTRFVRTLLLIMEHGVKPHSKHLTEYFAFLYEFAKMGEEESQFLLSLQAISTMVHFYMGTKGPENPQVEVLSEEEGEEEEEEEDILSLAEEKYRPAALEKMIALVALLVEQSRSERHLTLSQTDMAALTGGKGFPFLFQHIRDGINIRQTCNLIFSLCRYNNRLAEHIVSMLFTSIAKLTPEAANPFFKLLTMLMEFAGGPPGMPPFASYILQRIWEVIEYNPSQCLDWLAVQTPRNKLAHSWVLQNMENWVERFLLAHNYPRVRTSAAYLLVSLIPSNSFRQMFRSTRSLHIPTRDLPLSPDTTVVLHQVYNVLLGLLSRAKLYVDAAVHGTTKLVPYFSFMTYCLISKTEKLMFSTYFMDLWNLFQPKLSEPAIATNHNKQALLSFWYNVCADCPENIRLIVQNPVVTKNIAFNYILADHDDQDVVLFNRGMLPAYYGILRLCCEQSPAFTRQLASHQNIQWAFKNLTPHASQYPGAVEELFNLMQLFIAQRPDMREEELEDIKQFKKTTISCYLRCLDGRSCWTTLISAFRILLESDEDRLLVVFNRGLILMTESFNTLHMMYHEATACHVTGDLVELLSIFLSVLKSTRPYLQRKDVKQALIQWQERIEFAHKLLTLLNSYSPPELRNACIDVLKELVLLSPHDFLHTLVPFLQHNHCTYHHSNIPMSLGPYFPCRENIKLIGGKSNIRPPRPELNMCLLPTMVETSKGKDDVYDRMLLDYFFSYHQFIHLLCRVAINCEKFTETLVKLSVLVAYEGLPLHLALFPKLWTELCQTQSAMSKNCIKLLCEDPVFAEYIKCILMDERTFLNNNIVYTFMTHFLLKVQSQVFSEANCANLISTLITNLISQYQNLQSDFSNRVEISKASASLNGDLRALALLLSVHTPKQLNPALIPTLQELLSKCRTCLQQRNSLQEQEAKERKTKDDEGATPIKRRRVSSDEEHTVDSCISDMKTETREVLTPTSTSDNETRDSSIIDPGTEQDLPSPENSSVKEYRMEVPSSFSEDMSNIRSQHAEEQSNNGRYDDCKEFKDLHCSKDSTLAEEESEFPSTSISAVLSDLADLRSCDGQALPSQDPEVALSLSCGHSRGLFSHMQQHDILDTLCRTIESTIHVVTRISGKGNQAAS

Cl.O=C(CCl)N1CCc2ncncc2C1
inactive: [1] -0.136 | [2] 0.0811 | [3] -0.0489 | [4] 0.321 | [5] -0.201

From the supplement of paper PMC11732987, “Enantioselective OTUD7B fragment discovery through chemoproteomics screening and high-throughput optimisation” (Communications Chemistry, 2025)
